Data taken from PubChem BioAssay AID588727 (Southern Research Specialized Biocontainment Screening …, 2011).
In all, about 350,000 compounds went through this assay and about 450 (0.13%) were called active. The rule behind the calls is not given here. A selection follows. Measured potencies and affinities stand elsewhere.

Experiment: inhibitors of VEEV TC-83 cytopathic effect, confirmation, Vero cells (AID 588727)
Details: VEEV TC-83 cytopathic effect inhibition, at 20 µM
[1] = stronger effect = higher value unless noted
[2] = measured here: 10K pilot screen inhibition, stronger effect = higher value

## c1ccc(-n2ncc3c2ncn2nc(CSc4nc5ccccc5s4)nc32)cc1
[1]
  inhibition: inactive

## O=c1[nH]c(CSc2ncccn2)nc2c1cnn2-c1ccccc1
Higher = more active
  inhibition: 5.59% (inactive)
[2]
  inhibition: 3.44%

## CCc1ccc(OCC(=O)Nc2nnc(-c3ccco3)s2)cc1
[1]
  inhibition: 0.88% (inactive)

## Fc1ccc(-n2ncc3c(SCc4cccnc4)ncnc32)cc1
[1]
  inhibition: 3.59% (inactive)

## CSc1ncnc2c1cnn2-c1ccc(C)cc1C
[1]
  inhibition: 8.17% (inactive)

## Cc1ccc(-n2ncc3c(NCc4cccnc4)ncnc32)c(C)c1
[1]
  inhibition: 1.66% (inactive)

## Cc1ccc(-n2ncc3c(NCc4ccccn4)ncnc32)c(C)c1
[1]
  inhibition: 1.72% (inactive)

## COc1ccc(C(C(=O)NCC2CCCO2)N(Cc2ccc(F)cc2)C(=O)CNC(=O)c2ccco2)cc1OC (configuration not stated)
[1]
  inhibition: 1.15% (inactive)

## Cc1cc(O)ccc1N1C(=O)c2cccc3cc([N+](=O)[O-])cc(c23)C1=O
[1]
  inhibition: inactive

## O=C1c2cccc3cc([N+](=O)[O-])cc(c23)C(=O)N1c1nncs1
[1]
  inhibition: inactive

## Cc1ccc(C)c(OCc2cc(C(=O)N3CCN(c4ccccc4C)CC3C)no2)c1 (configuration not stated)
[1]
  inhibition: 4.26% (inactive)

## Cc1cc(C(=O)N(Cc2nnc(-c3ccc(Cl)cc3)o2)C(C)C)c2ccccc2n1
[1]
  inhibition: 8.49% (inactive)

## c1ccc(-c2cnnc(-c3ccccn3)n2)cc1
[1]
  inhibition: 2.25% (inactive)

## c1ccc(-c2nc(-c3ccccn3)no2)cc1
[1]
  inhibition: inactive

## CCCCn1c(N)c(N(CCC(C)C)C(=O)CSc2nnc3ccccn23)c(=O)[nH]c1=O
[1]
  inhibition: 0.96% (inactive)

## CN(C)CCCNC(=O)/C=C/c1ccc2c(c1)OCO2
Higher = more active
  inhibition: 0.85% (inactive)
[2]
  inhibition: 1.09%

## COCCCNC(=O)/C=C/c1ccc(Cl)cc1
[1]
  inhibition: inactive

## Cc1cc(-c2nnc(CCC(=O)NC(C)c3ccc(F)cc3)o2)no1 (configuration not stated)
Higher = more active
  inhibition: 0.09% (inactive)
[2]
  inhibition: 1.8%

## Nc1nnc(SCC(=O)OCC(=O)Nc2ccc(Br)cc2F)s1
[1]
  inhibition: 1.19% (inactive)

## COc1ccc(S(=O)(=O)N2CCOCC2)cc1C(=O)NCc1ccccc1CN1CCCC1
[1]
  inhibition: 0.08% (inactive)

## CCc1ccc(-c2nc(CSCC(=O)NCCCN3CCCC3=O)c(C)o2)cc1
[1]
  inhibition: 3.51% (inactive)

## CCCOc1ccccc1/C=C1\SC(N)=NC1=O
[1]
  inhibition: 2.5% (inactive)

## O=C1N=C(N2CCCCC2)S/C1=C\c1ccccc1F
[1]
  inhibition: 0.16% (inactive)

## CCOC(=O)C1CCCN(c2oc(-c3ccc(OC)cc3)nc2C#N)C1 (configuration not stated)
[1]
  inhibition: 2.16% (inactive)

## O=C(COC(=O)COc1ccccc1)NCCc1ccccc1
[1]
  inhibition: 0.2% (inactive)

## CCC(=NC(C)c1ccccc1)c1c(O)[nH]c(=O)[nH]c1=O (configuration not stated)
[1]
  inhibition: 1.39% (inactive)

## CCn1c(SCC(=O)N/N=C/c2ccc(OC)c(OC)c2)nc2ccccc21
Higher = more active
  inhibition: 4.2% (inactive)
[2]
  inhibition: 2.22%

## C=CCSc1nc2ccccc2n1C(=O)/C=C/c1cc(OC)c(OC)c(OC)c1
[1]
  inhibition: 2.65% (inactive)

## CC(=O)N1CCC(N(CCCOC(C)C)S(=O)(=O)c2ccc([N+](=O)[O-])cc2)CC1
[1]
  inhibition: inactive

## Cc1ccc(-c2nc(CSCC(=O)N3CCCC3)c(C)o2)cc1
[1]
  inhibition: inactive

## Cc1oc(-c2ccccc2Cl)nc1CSCC(=O)O
[1]
  inhibition: 1.08% (inactive)

## Cc1onc(-c2ccccc2)c1C(=O)NC(=S)NNC(=O)c1ccncc1
[1]
  inhibition: 1.78% (inactive)

## COc1ccc(NC(=O)c2cn(-c3ccccc3)nc2-c2ccncc2)cc1
[1]
  inhibition: 8.65% (inactive)

## CCN(CC)CCNC(=S)NC(=O)c1cn(-c2ccccc2)nc1-c1ccc(OC)cc1
[1]
  inhibition: inactive

## O=C(NC(=S)NCCO)c1cn(-c2ccccc2)nc1-c1ccccc1
[1]
  inhibition: 1.03% (inactive)

## Cc1onc(-c2ccccc2)c1C(=O)Nc1sc2c(c1C#N)CCC2
[1]
  inhibition: 2.67% [measured here: 10K pilot screen inhibition, stronger effect = higher value]
  outcome: inactive

## Cc1ccc(NC(=O)Nc2nnc(-c3ccccc3F)s2)cc1
[1]
  inhibition: 0.72% (inactive)

## Cc1ccc(S(=O)(=O)N(C)c2ccc(C(=O)Nc3c(C)n(C)n(-c4ccccc4)c3=O)cc2)cc1
[1]
  inhibition: 2.04% (inactive)

## Cn1ncc(Br)c1C(=O)O
Higher = more active
  inhibition: 0.63% (inactive)
[2]
  inhibition: 1.4%

## CCC1CSC(Nc2ccc(C(=O)/C=C/c3ccc(Br)cc3)cc2)=N1 (configuration not stated)
[1]
  inhibition: 0.39% (inactive)

## CCC1CSC(Nc2ccc(C(=O)/C=C/c3cccc(C)c3)cc2)=N1 (configuration not stated)
[1]
  inhibition: 32.8% (inactive)

## COc1ccc(C(=O)NC2CCCc3c2cnn3-c2cc(F)cc(F)c2)c(OC)n1 (configuration not stated)
[1]
  inhibition: 0.41% (inactive)

## O=C(NC1CCCc2c1cnn2-c1ccccc1F)c1ccncc1 (configuration not stated)
[1]
  inhibition: inactive

## COCCC(=O)NC1CCCc2c1cnn2-c1cccc(C)c1C (configuration not stated)
[1]
  inhibition: inactive

## CC1=C(C(=O)NC2CCCc3c2cnn3-c2cccc(C)c2C)OCCO1 (configuration not stated)
[1]
  inhibition: 1.75% (inactive)

## Cc1cc(C(=O)NC2CCCc3c2cnn3-c2cccc(C)c2C)n(C)n1 (configuration not stated)
[1]
  inhibition: inactive
